Test [1] can be described thus: blockers of polyQ-driven CASP3 activation – cell-based (AID 1583). The note with it: polyglutamine-induced caspase-3 activation, cell assay; stronger effect = higher value;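 tested at 10 µM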.
Test [2] is described as follows: yeast 75Q aggregation reduction – 75Q-TubU reporter (AID 1593). The note with it: Yeast 75Q polyglutamine aggregation reporter.
Test [3] can be described thus: restoration of touch response, mutant HTT neurons – whole organism, C. elegans mechanosensory neurons, N-terminal huntingtin (AID 1599). The note with it: C. elegans polyQ-huntingtin mechanosensory neurons, stronger effect = higher value.
Test [4] is described as follows: blockers of cytochrome c efflux from mitochondria – biochemical, purified mitochondria (AID 1603).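 Note: mouse liver mitochondria challenged with calcium chloride; signal normalized to the plate average as 100%.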 The note with it: stronger effect = lower value.
A short description of test [5]: polyglutamine aggregate formation blockers (AID 1604). The note with it: polyglutamine-induced protein aggregation inhibition assay; stronger effect = higher value; tested at 2.5 µM.
Test [6] in a line: glutamate transport activators, MN-1 cells, MN-1 cell line (AID 1612).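 Note: tested at 1 µM final; 0% = mean of DMSO vehicle wells on each plate; positive means more glutamate uptake than control and negative means less.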 The note with it: MN-1 motor neuron cells, stronger effect = higher value.
A short description of test [7]: 75Q-TubH aggregate inhibition, S. cerevisiae, yeast (AID 1616). The note with it: S. cerevisiae 75Q-TubH polyglutamine aggregation suppression; stronger effect = higher value.
Test [8] in a line: P. berghei load reduction in hepatocytes – cell-based, HepG2, luciferase luminescence, HepG2 viability, primary screen (AID 624349).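 Note: 100% = mean of DMSO negative control wells on the same plate.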 The note with it: P. berghei liver stage in HepG2, luciferase luminescence, concentration not given here; parasite load remaining: stronger effect = lower value; viability: measured here: HepG2 viability without parasites.
Test [9] in a line: EMT-state selective cytotoxicity in co-culture – imaging, PC-3E GFP, TEM4-18 mCherry, primary screen (AID 1345086;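 active = compounds killing one labelled cell type while sparing the other, by normalised counts and ratio limits, not self-fluorescent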;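 for all read-outs here: cells exposed to compound for 72 h before imaging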;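 for red/green cell ratio (normalised): normalised mesenchymal count divided by normalised epithelial count so high means epithelial killing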). The note with it: PC-3E GFP / TEM4-18 mCherry co-culture, imaging cell counts, at 1 µM; for red/green cell ratio (normalised): actives lie on both sides, counts scaled to control wells, 1 = unselective.
Test [10] can be described thus: viability loss with induced miR-34 in A549 – imaging, A549 dox-inducible miR-34, nuclei and caspase counts, primary screen (AID 1347080;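 active = compounds whose cell count with miR-34 switched on is under 0.7 times the count with it off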). The note with it: A549 miR-34 inducible, Hoechst nuclei count, 48 h.
Test [11] can be described thus: GFP-Q80 aggregate reduction, neuronal-like cells, cell-based, NGF-treated PC12, GFPQ80 (AID 1614).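 Note: lower means fewer inclusions and 0 means no inclusions at all.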 The note with it: PC12 NGF-treated GFP-polyQ80 inclusion reduction.
Test [12] can be described thus: galactose survival enhancers in mitochondrial complex I cybrids – cell-based, galactose medium, ATP luminescence, primary screen (AID 1645843;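 active = z-score of at least 1.8 in each of two replicates, scored against plate mean and spread of sample wells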;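 note: positive z means more ATP and so rescue of galactose-driven cybrid death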). The note with it: complex I mutant cybrid cells, 72 h, stronger effect = higher value.
[13] abbreviates: measured here: epithelial PC-3E GFP cell survival.
Where [14] appears, read: measured here: mesenchymal TEM4-18 mCherry cell survival.
Where [15] appears, read: stronger effect = lower value, cell number ratio, induced over uninduced.
[16] abbreviates: measured here: relative caspase fold change +Dox/-Dox.
[17] abbreviates: measured here: total cells with miR-34 induction, stronger effect = lower value.
Where [18] appears, read: measured here: total cells without miR-34 induction.

Molecules are shown by their SMILES. Several values for one entry are separate records, joined by “and”; a condition that tells them apart may be missing. Identical values can stand only once. For some of these results: Measured potencies and affinities stand elsewhere. The source holds several records for some structures; these can differ, active in one and inactive in another. Activity calls are given as the source filed them. Cut-off read from the data, not from the text of the source, unless noted: active = parasite load remaining mostly below about 12% (no sharp cut-off); inactive = mostly above about 10%. Bridge positions count the residues as written; N and C are the ends. Square brackets hold non-standard residues; d marks the D form. Peptide text beside a SMILES is read from it. * marks the point of attachment. ξ: configuration not given here. ξDab(CH2SO3H) = NC(CCNCS(=O)(=O)O)C(=O)O; Heptanoyl(6-Me) = CC(C)CCCCC(=O)*; Dab = NCC[CH](N)C(=O)O

Take `C#C[C@]1(OC(C)=O)CCC2C3CCC4=CC(=O)CC[C@@H]4C3CC[C@@]21C` (stereo partly specified): in [1], the inhibition (commonly the relative decrease from the control value, in per cent) was 17.5%. Moreover, in [2], the score was 0.07. Also, the rescue above control in test [3] came to 0.31. For the same compound, the cytochrome c release ratio in test [4] was 1.09. The compound further gave an inhibition of aggregation in [5] of 7.32%. The glutamate uptake change in test [6] came to 12.7%. Further, the aggregation suppression score in test [7] is 0.237. For the same compound, in [8], the parasite load remaining is 88.9% (inactive) and 45.6% (inactive). The viability (commonly a per cent measure of how many cells are alive, often set against a control) in test [8] is 69.5% and 94.9%. For the same compound, the red/green cell ratio (normalised) in test [9] is 1.18 (inactive). The figures for the normalised cell number in [9] (setting [13]) and in test [9] (setting [14]) were 1 and 1.17, respectively. Also, the fold change in test [10] (setting [15]) is 0.881 (inactive); in [10] (setting [16]), 2.11. Moreover, the figures for the cell count in test [10] (setting [17]) and in test [10] (setting [18]) were 10900 and 12400, respectively.

In [1], `CC(C)[N+]1(C)C2CC[C@@H]1CC(OC(=O)C(CO)c1ccccc1)C2` (stereo partly specified) came in with an inhibition of 3.73%. The same compound showed a score in [2] of 1.48. For the same compound, the rescue above control in [3] is -2.72. Moreover, the cytochrome c release ratio in [4] was determined as 0.9. Besides, the inhibition of aggregation in test [5] stood at 73%. Besides, the glutamate uptake change in test [6] was -1.05%. Moreover, the inclusion score in test [11] turned out to be 2. For the same compound, the aggregation suppression score in test [7] is 0.901. Besides, in [8], the parasite load remaining was 88% (inactive) and 61.6% (inactive). In addition, the viability in [8] was 79% and 98.1%. The red/green cell ratio (normalised) in [9] was 0.61 (inactive). Moreover, the normalised cell number in test [9] (setting [13]) was 1.35; in test [9] (setting [14]), 0.82. Moreover, the fold change in [10] (setting [15]) is 0.876 (inactive); in test [10] (setting [16]) it was 1.18. The cell count turned out to be 10700 in [10] (setting [17]) and 12200 in [10] (setting [18]).

`CCCCC(=O)O[C@H]1CCC2C3CCc4cc(O)ccc4C3CC[C@@]21C` (stereo partly specified) had an inhibition in [1] of 15.8%. The score in [2] was -2.02. Further, in [3], the rescue above control was 17.4. The cytochrome c release ratio in [4] turned out to be 1.02. In addition, the inhibition of aggregation in [5] was found to be 26.4%. In addition, the glutamate uptake change in test [6] amounted to 19.7%. In test [7], this compound displayed an aggregation suppression score of 0.271. The parasite load remaining in test [8] was 83% (inactive) and 44.1% (inactive). In test [8], the viability is 74.5% and 87.8%. Also, the red/green cell ratio (normalised) in test [9] is 0.95 (inactive). In addition, the figures for the normalised cell number in [9] (setting [13]) and in [9] (setting [14]) were 0.89 and 0.84, respectively. Further, the fold change in test [10] (setting [15]) was 0.938 (inactive); in [10] (setting [16]), 1.71. Further, the cell count in test [10] (setting [17]) turned out to be 10200; in test [10] (setting [18]) it was 10900.

Compound `CCC(C)C1NC(=O)C(CCNCS(=O)(=O)O)NC(=O)C(NC(=O)C(CCNCS(=O)(=O)O)NC(=O)C(NC(=O)C(CCNCS(=O)(=O)O)NC(=O)CCCCC(C)C)C(C)O)CCNC(=O)C(C(C)O)NC(=O)C(CCNCS(=O)(=O)O)NC(=O)C(CCNCS(=O)(=O)O)NC(=O)C(C(C)CC)NC1=O` (stereo unspecified) ({Heptanoyl(6-Me)}-[ξDab(CH2SO3H)]T[ξDab(CH2SO3H)][Dab][ξDab(CH2SO3H)]II[ξDab(CH2SO3H)][ξDab(CH2SO3H)]T; lactam 4-C; configuration not given here) yielded an inhibition in [1] of 16.7%. Besides, the score in test [2] is 0.3. In addition, the rescue above control in test [3] came to 0. Also, in [4], the cytochrome c release ratio stood at 1.4. The compound also came in with an inhibition of aggregation in [5] of 59.3%. In [6], the glutamate uptake change is -9.16%. Also, in [7], the aggregation suppression score came to 0.253. Further, in [8], the parasite load remaining was 124% (inactive) and 57.4% (inactive). Further, the viability in [8] was 68.9% and 92.3%. In addition, the red/green cell ratio (normalised) in test [9] is 1.41 (inactive). In addition, the normalised cell number in test [9] (setting [13]) was 1.02; in [9] (setting [14]), 1.44. In addition, the figures for the fold change in [10] (setting [15]) and in test [10] (setting [16]) were 0.942 (inactive) and 0.679, respectively. Besides, the cell count was 11200 in [10] (setting [17]) and 11900 in test [10] (setting [18]).

In the case of `CC[C@H]1CN2CCc3cc(OC)c(OC)cc3C2C[C@@H]1CC1NCCc2cc(OC)c(OC)cc21` (stereo partly specified), the inhibition in [1] was found to be 43.8%. The compound further came in with a score in [2] of 1.69. In [3], this compound came in with a rescue above control of -0.41. Besides, in test [4], the cytochrome c release ratio came to 1.03. Moreover, the inhibition of aggregation in [5] came out at 67.5%. The glutamate uptake change in test [6] is -39.3%. In [7], this compound gave an aggregation suppression score of 1.03. For the same compound, the parasite load remaining in test [8] was -0.06% (active) and -0.06% (inactive). Moreover, the viability in test [8] was 69.1% and 43.7%. The red/green cell ratio (normalised) in test [9] was 0.69 (inactive). The normalised cell number in test [9] (setting [13]) came out at 0.22; in test [9] (setting [14]), 0.15. The fold change in test [10] (setting [15]) is 1.07 (inactive); in [10] (setting [16]), 1.51. Besides, the figures for the cell count in [10] (setting [17]) and in test [10] (setting [18]) were 2470 and 2320, respectively.

As to `C[C@]12CCC(=O)C=C1CCC1C2C(=O)C[C@@]2(C)C1CC[C@]2(O)C(=O)CO` (stereo partly specified), the red/green cell ratio (normalised) in test [9] is 0.7 (inactive). Besides, the results for the normalised cell number in test [9] (setting [13]) and in test [9] (setting [14]) were 1.3 and 0.91, respectively. Besides, the fold change in test [10] (setting [15]) was 0.915 (inactive); in test [10] (setting [16]) it was 1.12. Besides, the figures for the cell count in test [10] (setting [17]) and in test [10] (setting [18]) were 9120 and 9960, respectively. The z-score in [12] was 0.345 (inactive).

In test [1], `O=C(O)CCCCC1SCC2NC(=O)NC21` (stereo unspecified) returned an inhibition of 27.9%. For the same compound, the score in test [2] turned out to be 1.08. Moreover, the rescue above control in test [3] was 4.79. For the same compound, in [4], the cytochrome c release ratio was 0.89. Moreover, in [5], the inhibition of aggregation is 0%. The glutamate uptake change in [6] was -4.28%. The compound also showed an inclusion score in test [11] of 2. Besides, the aggregation suppression score in test [7] came to 1.3. Moreover, the parasite load remaining in test [8] was 40.6% (inactive) and 36.1% (inactive). For the same compound, the viability in [8] is 78% and 88.2%. In addition, the red/green cell ratio (normalised) in test [9] is 1.21 (inactive). Also, the normalised cell number in test [9] (setting [13]) is 1.02; in test [9] (setting [14]), 1.23. The fold change in [10] (setting [15]) was 0.892 (inactive); in [10] (setting [16]), 3.76. Moreover, the cell count is 12200 in [10] (setting [17]) and 13700 in [10] (setting [18]).

Values taken from PubChem BioAssay.
